# Measured values reported in PubChem BioAssay AID372 (MTDP, 2006).
# Screen size: about 100,000 compounds; about 770 (0.77%) were called active. What follows is part of a selection rich in actives, with near analogues and random picks from the rest. Unmarked numbers belong to inactive results. No stated cut-off is given here; in the data, active means inhibition above about 50%; inactive means the rest.
# Biological target: Gag-Pol polyprotein (Human immunodeficiency virus type 1 group M subtype B (isolate HXB2)) (UniProt P04585)
# Experiment: RNase H inhibition, HIV 1 Gag Pol polyprotein, FRET biochemical assay, screening (AID 372)
# Conditions: HIV-1 RT RNase H, FRET RNA/DNA substrate fluorescence; at 10 µM; active compounds read high
row,SMILES,inhibition
1,COc1ccc(C)cc1NC(=O)C(=O)NCc1ccncc1,55% (active)
2,O=C(Nc1ccc2ccccc2c1)c1cc(I)ccc1Cl,23%
3,CCN1C(=O)/C(=C/c2cc(Cl)cc(Cl)c2OCCOc2ccccc2OC)SC1=S,7%
4,O=C1NC(=O)N(Cc2ccco2)C(=O)/C1=C/c1ccc(OCCOc2ccccc2)cc1,13%
5,Cc1ccc(NC(=S)NC(=O)/C=C/c2ccccc2)cc1C,9%
6,COc1ccc(C(=O)NC(=S)Nc2ccc(S(=O)(=O)N=C(N)N)cc2)cc1,2%
7,Cc1cccc(N2C(=O)/C(=C/c3cccn3-c3ccccc3)C(=O)NC2=S)c1C,30%
8,COc1ccc(C(=O)NC(=S)Nc2cc(-c3nc4ccccc4[nH]3)ccc2C)cc1[N+](=O)[O-],18%
9,c1ccc(CNc2nc(-c3ccccc3)cc(-c3ccccc3)n2)cc1,15%
10,O=C(c1ccccc1)c1ccc(O)c(O)c1,60% (active)
11,O=C1/C(=C\c2ccc(-c3ccccc3[N+](=O)[O-])o2)SC(=S)N1C1CCS(=O)(=O)C1 (centres undefined),23%
12,O=C(NC(=S)Nc1ccc(O)c(-c2nc3ccccc3o2)c1)c1ccc([N+](=O)[O-])cc1,9%
13,CC(=O)c1ccc(NC(=S)NC(=O)c2ccc(Br)cc2)cc1,0%
14,Cc1ccc(N2C(=O)C(=Cc3ccc(O)cc3)C(=O)N(c3ccc(C)cc3)C2=S)cc1,56% (active)
15,O=C(NC(=S)Nc1cc(Cl)c(Cl)cc1Cl)c1ccc(Cl)cc1,54% (active)
16,CCOC(=O)c1c(C)oc2ccc(NS(=O)(=O)c3cc(C)ccc3C)cc12,22%
17,O=C1/C(=C/c2ccc(O)c([N+](=O)[O-])c2)SC(=S)N1Cc1ccccc1,23%
18,O=C(Nc1ccc(OCc2ccccc2)cc1)c1cccc2ccccc12,15%
19,O=C1NC(=S)S/C1=C\c1ccccc1OCCOc1ccccc1Cl,46%
20,N#Cc1c(/N=C/c2cc(Br)ccc2Br)sc2c1CCCC2,15%
21,COc1ccc(Cc2ccc(OC)cc2)cc1,5%
22,O=C1/C(=C/c2ccc([N+](=O)[O-])cc2)C=C(c2ccccc2)N1c1ccc(O)cc1,54% (active)
23,Cc1ccc(NC(=O)C(C(C)C)N2C(=O)c3ccccc3C2=O)c(C)c1 (centres undefined),12%
24,O=C1/C(=C/c2cccnc2)SC(=S)N1c1cccc(F)c1,3%
25,O=C(O)C1Nc2c(I)cccc2C2C=CCC12 (centres undefined),30%

row,SMILES,inhibition
1,COc1ccc2nc(N/C(N)=N/S(=O)(=O)c3ccc(C)cc3)nc(C)c2c1,5%
2,Cc1ccc(-n2nc3cc(C)c(NC(=O)c4ccc([N+](=O)[O-])cc4Cl)cc3n2)cc1,0%
3,Cc1ccccc1N1C(=O)NC(=O)/C(=C\c2cccn2-c2ccc(Cl)cc2)C1=O,42%
4,O=[N+]([O-])c1ccc(N2CCN(S(=O)(=O)c3ccc4ccccc4c3)CC2)cc1N1CCCC1,5%
5,COc1ccc(C)cc1NC(=O)C(=O)NCc1cccnc1,40%
6,Cc1ccccc1-c1nc2ccccc2c(=O)n1/N=C/c1c[nH]c2ccccc12,10%
7,COc1cc(NC(=O)COc2ccc(C)c(C)c2)c(OC)cc1Cl,7%
8,O=C(O)CC(C(=O)O)N1C(=O)/C(=C\C(Cl)=C/c2ccc([N+](=O)[O-])cc2)SC1=S (centres undefined),14%
9,c1ccc(NC2=Nc3cccc4cccc2c34)cc1,12%
10,O=S(=O)(Nc1ccc(Nc2ccccc2)cc1)c1ccc2ccccc2c1,0%
11,CCOc1cccc(C(=O)NC(=S)Nc2ccc(-c3nc4cc(CC)ccc4o3)cc2)c1,5%
12,CN1C(=O)C(=Cc2ccco2)C(=O)N(C)C1=S,61% (active)
13,O=C(/C=C/c1ccc(-c2cc(Cl)ccc2Cl)o1)c1ccc(F)cc1,52% (active)
14,Cc1ccc(NS(=O)(=O)c2cc(Cl)ccc2Cl)c(C)c1,20%
15,CCn1c2ccccc2c2cc(CN3CCC(C)CC3)ccc21,7%
16,CCOc1nc(Nc2ccc(Cl)cc2)nc(N2CCCCC2)n1,9%
17,O=C(Nc1nc(-c2ccc([N+](=O)[O-])cc2)cs1)c1ccc(Cl)cc1,32%
18,Cc1ccc(-c2nc3ccccc3[nH]2)cc1NC(=O)/C=C\c1ccccc1,15%
19,COc1ccc(OC)c(N2C(=O)C(Cl)=C(N3CCCCC3)C2=O)c1,14%
20,COc1ccc(I)cc1S(=O)(=O)Oc1cccc2ccc(C)nc12,25%
21,O=C(COc1ccccc1)Nc1cc(C(F)(F)F)cc(C(F)(F)F)c1,0%
22,C=CCc1ccc(OCCOc2cccc(/C=C3\SC(=S)N(CC)C3=O)c2)c(OC)c1,26%
23,O=C1/C(=C/c2cccc(O)c2)SC(=S)N1c1cccc(Cl)c1,19%
24,CCC(C(=O)Nc1nc(-c2ccccc2)c(C)s1)c1ccccc1 (centres undefined),10%
25,Cc1cccc(OCC(=O)Nc2ccc3oc(-c4cccc(I)c4)nc3c2)c1,22%

row,SMILES,inhibition
1,Cc1cc(S(=O)(=O)Oc2ccc3ccccc3c2)c(Cl)cc1Cl,42%
2,Cc1ccc(-n2c(O)c(/C=C3\C=Nc4ccccc43)c(=O)[nH]c2=S)cc1,15%
3,Cc1ccc2nc(-c3cccc(NC(=O)c4ccc([N+](=O)[O-])cc4)c3)oc2c1,54% (active)
4,COc1ccc(C(=O)CSc2nc3c(c(-c4ccc(C)o4)c2C#N)CCCC3)cc1,15%
5,C=CCn1c(CSc2nc3ccccc3s2)nnc1SC/C=C/c1ccccc1,59% (active)
6,COc1ccc(C=NN2CCN(Cc3ccccc3Cl)CC2)c(OC)c1,6%
7,O=C1C=C/C(=N\S(=O)(=O)c2ccc(Cl)c([N+](=O)[O-])c2)c2ccccc21,34%
8,O=C(Nc1ccc(-c2nc3ccccc3[nH]2)cc1)c1ccc(Cl)cc1,14%
9,Cc1cccc(N2C(=O)C(Cl)=C(Cl)C2=O)c1C,4%
10,O=C(Sc1nnnn1-c1ccccc1)c1ccccc1Br,0%
11,N=C1/C(=C/c2ccc(-c3ccccc3)o2)C(=O)N=C2SC(c3ccccc3)=NN12,2%
12,COc1ccc(C(=O)Nc2ccc(-c3nc4cc(C)ccc4o3)cc2)cc1Br,23%
13,CCOC(=O)CNC1=C([N+](=O)[O-])C(=O)CC(C)(C)C1,0%
14,Cc1ccc(C(=O)O)cc1NC(=O)C1CC=CCC1C(=O)O (centres undefined),10%
15,CC(C)=NNC(=O)C(=O)Nc1ccc(Cl)c(Cl)c1,12%
16,CCCCSc1nnc(-c2ccc(Cl)cc2Cl)o1,3%
17,COc1ccc(CNC(=O)C(=O)Nc2cc(C)ccc2OC)cc1,30%
18,O=C(/C=C\c1ccccc1)Nc1cccc(-c2nc3ccccc3[nH]2)c1,21%
19,O=C(CNC(=O)c1ccccc1)OCC(=O)c1ccc(Cl)cc1,3%
20,COc1ccc(C)cc1NC(=O)C(=O)NCc1ccc(Cl)cc1,44%
21,N=C1/C(=C/c2ccc(-c3ccc(Cl)cc3Cl)o2)C(=O)N=C2SC(c3ccccc3)=NN12,2%
22,O=C(/C=C\c1ccc([N+](=O)[O-])cc1)Nc1ccc(N2CCOCC2)cc1,7%
23,CC(=O)OCCN1C(=O)c2ccc(Oc3cccc(Oc4ccc5c(c4)C(=O)N(CCOC(C)=O)C5=O)c3)cc2C1=O,10%
24,O=C(O)c1ccc(N2C(=O)CC(N3CCN(Cc4ccc5c(c4)OCO5)CC3)C2=O)cc1 (centres undefined),12%
25,Cc1nn(CC(=O)Nc2sc3c(c2C#N)CCCC3)c(C)c1[N+](=O)[O-],8%

row,SMILES,inhibition
1,CC1=CC(=O)C=C/C1=N\S(=O)(=O)c1ccc(C)cc1,32%
2,Cc1cc(C)c(S(=O)(=O)N2CCCC2=O)c(C)c1,0%
3,CC(=O)Nc1cccc(NC(=O)c2cc(Cl)ccc2Cl)c1,56% (active)
4,COc1ccc(-c2csc(/C(C#N)=C/c3ccc(O)c(O)c3)n2)cc1OC,84% (active)
5,NC(=O)c1cccc2c1NC(C(=O)O)C1CC=CC21 (centres undefined),22%
6,CCN(CC)c1ccc(C=Nc2ccccc2C(=O)Nc2ccccc2)c(O)c1,5%
7,Cc1cc(/C=N/NC(N)=S)c(C)n1-c1cccc(Cl)c1,54% (active)
8,CCOC(=O)/C(C#N)=C1/C=C(c2ccccc2)N=C(c2ccccc2)N1,16%
9,Cc1nc(-c2ccccc2)sc1C(=O)Nc1ccc(-c2cn3ccccc3n2)cc1,6%
10,CCCC(=O)Nc1ccc(NC(=O)c2ccc(-c3ccc([N+](=O)[O-])cc3OC)o2)cc1,56% (active)
11,Cc1c(NC(=O)c2cc(Cl)ccc2Cl)cccc1-c1nc2ccccc2s1,9%
12,COc1ccc(C(=O)NC(=S)Nc2ccc3oc(-c4ccccc4C)nc3c2)cc1Cl,25%
13,NC1=NC(=O)/C(=C/c2ccc(OS(=O)(=O)c3ccc4ccccc4c3)cc2)S1,20%
14,COc1cccc2c1NC(c1ccc(F)cc1)C1CC=CC21 (centres undefined),35%
15,CCOc1ccc(N(CC(=O)NCCSCc2ccccc2)S(=O)(=O)c2ccccc2)cc1,10%
16,Cc1ccc(C)c(OCCOc2cccc(/C=C3\SC(=S)NC3=O)c2)c1,54% (active)
17,COc1ccc(N2C(=O)/C(=C\c3ccc([N+](=O)[O-])o3)C(=O)NC2=S)cc1,43%
18,COc1cccc(OC)c1OCC(O)CN1CCC(CN2C(=O)c3cccc4cccc(c34)C2=O)CC1 (centres undefined),19%
19,O=C(O)c1ccc(N/N=C/c2c(Cl)ccc(Cl)c2Cl)cc1,51% (active)
20,Cc1ccc(-c2n[nH]c(=S)n2N=Cc2ccc(-c3ccccc3)cc2)cc1,56% (active)
21,COc1ccc(OC)c(NC(=O)CN(c2ccc(C(C)C)cc2)S(=O)(=O)c2ccccc2)c1,8%
22,Cc1ccccc1Cn1cc(C=C2C(=O)NC(=O)NC2=O)c2ccccc21,43%
23,O=C(c1ccccc1)c1ccc(NC(=O)c2sc3ccccc3c2Cl)cc1,18%
24,CCOc1ccc(NC(=O)CSc2nc3ccccc3s2)cc1,10%
